Results from the supplement of paper PMC10849652.
The full data set covers some 8,800 targets. This sample favours those with a hit. About 0.5% of all pairs of compound and target were hits.

Legend:
Assay in all cases: log2 fold change, soluble protein after heating vs DMSO (PISA); higher = thermal stabilisation; K562 lysate, 10 uM; active = over 0.2 and 3.5 SD of the protein, either way, in both replicates (recomputed)
[1] = compound: C=CC(=O)N1CCC[C@@H](n2nc(-c3ccc(Oc4ccccc4)cc3)c3c(N)ncnc32)C1 [ibrutinib]
Summary of the method: (§1)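 To prepare the extract, K562 pellets were dounce-homogenised in PBS pH 7.4 with 1 mM MgCl2, giving crude material at 1 mg/mL protein. This was treated with 10 μM compound for 30 min, then heated in aliquots for 3 min over 48°C-58°C before pooling and addition of NP-40 to 0.5% at 4°C. Centrifugation at 21,000xg for 90 min left soluble protein in the supernatant, which TMTpro 16plex LC-MS/MS quantified with equalised channel sums. Results are log-two fold changes in thermal stability compared with solvent controls, from duplicates.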

[2] = compound: CC(=O)c1cnc2ccc(-c3cc(Cl)c(O)c(Cl)c3)nc2c1N[C@H]1CC[C@H](CN(C)C)CC1
Summary of the method: as §1

[3] = compound: CC(C)(C)Cn1c(N)nc2ccc(-c3[nH]c(C(C)(C)C)nc3-c3ccc(F)cc3)nc21 [ralimetinib]
Summary of the method: as §1

[4] = compound: CC(C)(O)CC(=O)NCCn1ccc2ncnc(Nc3ccc(Oc4cccc(C(F)(F)F)c4)c(Cl)c3)c21
Summary of the method: as §1

[5] = compound: CC(C)C1=C2N=C(C=C(N2N=C1)NCC3=CC=CC=C3)NCCCCCCN
Summary of the method: as §1

[6] = compound: CC1=C(C(CC(=O)N1)C2=CC=C(C=C2)C(F)(F)F)C(=O)NC3=C(C=C4C(=C3)C=NN4)F
Summary of the method: as §1

[7] = compound: CC1=C(C2=C(C=C1)C(=O)C3=CC=CC=C3N2CCCN)C
Summary of the method: as §1

[8] = compound: CC1=C(C=C(C=C1)NC(=O)C2=CC(=CC=C2)C(C)(C)C#N)NC3=CC4=C(C=C3)N=CN(C4=O)C
Summary of the method: as §1

[9] = compound: CC1=C(C=C(C=C1)NC(=O)C2=CC(=CC=C2)N(C)C)NC(=O)C3=CC=C(C=C3)O
Summary of the method: as §1

[10] = compound: CC1=CC=C(C=C1)SC2=C3C=C(SC3=CN=C2)C(=O)N
Summary of the method: as §1

[11] = compound: CCCS(=O)(=O)Nc1ccc(F)c(C(=O)c2c[nH]c3ncc(-c4ccc(Cl)cc4)cc23)c1F [vemurafenib]
Summary of the method: as §1

[12] = compound: CCCS(=O)(=O)Nc1ccc(F)c(C(=O)c2c[nH]c3ncc(Cl)cc23)c1F
Summary of the method: as §1

[13] = compound: CCN(CCCOc1ccc2c(Nc3cc(CC(=O)Nc4cccc(F)c4)[nH]n3)ncnc2c1)CCOP(=O)(O)O [barasertib]
Summary of the method: as §1

[14] = compound: CC[C@@H]1C(=O)N(C)c2cnc(Nc3ccc(C(=O)NC4CCN(C)CC4)cc3OC)nc2N1C1CCCC1
Summary of the method: as §1

[15] = compound: CC[C@@H]1C(=O)N(C)c2cnc(Nc3ccc(C(=O)N[C@H]4CC[C@H](N5CCN(CC6CC6)CC5)CC4)cc3OC)nc2N1C(C)C [volasertib]
Summary of the method: as §1

[16] = compound: CCn1c(C(=O)N(C2CC2)C2CC2)cc2c3c(ncn3C)c(Nc3cc(C)n(C)n3)nc21
Summary of the method: as §1

[17] = compound: CCn1cc(-c2ccnc3[nH]c(-c4cccc(CN(C)C)c4)cc23)c(-c2ccc(NC(=O)N(C)C)cc2)n1
Summary of the method: as §1

[18] = compound: CN1CCC(CNc2ccc3ncc(-c4cccc(OC(F)(F)F)c4)n3n2)CC1
Summary of the method: as §1

[19] = compound: CN1CCN(CCOc2cc(OC3CCOCC3)c3c(Nc4c(Cl)ccc5c4OCO5)ncnc3c2)CC1 [saracatinib]
Summary of the method: as §1

[20] = compound: CN1CCN(c2nc(C3=C(c4c[nH]c5ccccc45)C(=O)NC3=O)c3ccccc3n2)CC1 [sotrastaurin]
Summary of the method: as §1

Measured: log2 fold change

RECQL5 (UniProt O94762)
Sequence of UniProt O94762 (O94762 whole entry, looked up): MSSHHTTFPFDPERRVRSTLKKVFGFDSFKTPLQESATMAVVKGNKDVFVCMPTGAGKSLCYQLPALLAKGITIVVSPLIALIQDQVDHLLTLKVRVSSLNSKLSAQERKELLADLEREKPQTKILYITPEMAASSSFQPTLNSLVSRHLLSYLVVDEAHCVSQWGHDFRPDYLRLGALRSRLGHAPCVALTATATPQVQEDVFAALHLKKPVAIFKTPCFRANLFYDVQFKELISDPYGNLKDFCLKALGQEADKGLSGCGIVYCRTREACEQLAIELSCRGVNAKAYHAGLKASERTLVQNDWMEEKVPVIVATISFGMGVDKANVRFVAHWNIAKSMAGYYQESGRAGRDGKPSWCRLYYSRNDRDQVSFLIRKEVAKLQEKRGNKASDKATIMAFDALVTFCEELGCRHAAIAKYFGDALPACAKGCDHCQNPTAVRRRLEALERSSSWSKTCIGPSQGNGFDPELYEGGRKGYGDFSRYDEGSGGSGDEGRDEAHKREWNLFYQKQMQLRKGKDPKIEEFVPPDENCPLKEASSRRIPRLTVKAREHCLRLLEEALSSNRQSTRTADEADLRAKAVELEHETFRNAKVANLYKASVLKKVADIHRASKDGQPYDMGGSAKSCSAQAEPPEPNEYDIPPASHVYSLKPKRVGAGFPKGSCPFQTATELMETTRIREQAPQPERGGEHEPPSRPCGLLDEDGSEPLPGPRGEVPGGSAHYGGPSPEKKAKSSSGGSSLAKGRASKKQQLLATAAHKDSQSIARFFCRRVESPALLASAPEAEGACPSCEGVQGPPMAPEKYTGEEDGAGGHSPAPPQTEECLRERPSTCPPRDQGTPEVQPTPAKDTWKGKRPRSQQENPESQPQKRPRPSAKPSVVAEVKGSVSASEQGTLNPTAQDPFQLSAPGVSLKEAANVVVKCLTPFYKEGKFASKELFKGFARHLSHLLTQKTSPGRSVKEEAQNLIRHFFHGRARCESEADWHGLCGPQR
inactive: [1] 0.014 | [2] -0.335 | [3] 0.035 | [4] -0.015 | [5] 0.055 | [6] 0.03 | [7] -0.066 | [8] -0.044 | [9] 0.035 | [10] -0.001 | [11] -0.028 | [12] -0.045 | [13] 0.02 | [14] 0.069 | [15] -0.187 | [16] -0.01 | [17] 0.131 | [18] -0.222 | [19] 0.018 | [20] 0.003

SEC16A isoform 5 (UniProt O15027)
inactive: [1] 0.035 | [2] -0.021 | [3] -0.013 | [4] 0.015 | [5] 0.01 | [6] 0.019 | [7] 0.004 | [8] -0.121 | [9] 0.011 | [10] -0.031 | [11] 0.03 | [12] 0.019 | [13] 0.021 | [14] 0.038 | [15] -0.028 | [16] 0.006 | [17] 0.008 | [18] -0.037 | [19] 0.013 | [20] -0.01

RNASEH2B (UniProt Q5TBB1)
inactive: [1] -0.001 | [2] -0.032 | [3] 0.026 | [4] 0 | [5] 0.031 | [6] -0.025 | [7] 0.024 | [8] 0.005 | [9] 0.025 | [10] 0.009 | [11] -0.008 | [12] 0.034 | [13] -0.035 | [14] -0.056 | [15] -0.044 | [16] -0.001 | [17] 0.026 | [18] -0.101 | [19] -0.022 | [20] 0.062

RPL37A (UniProt P61513)
active: [17] 0.371
inactive: [1] -0.005 | [2] 0.002 | [3] -0.041 | [4] 0.03 | [5] -0.009 | [6] -0.021 | [7] -0.032 | [8] 0.038 | [9] 0.004 | [10] 0.051 | [11] 0.003 | [12] -0.002 | [13] -0.013 | [14] -0.01 | [15] -0.015 | [16] -0.044 | [18] -0.158 | [19] -0.035 | [20] -0.138

RPL36AL (UniProt Q969Q0)
inactive: [1] -0.038 | [2] 0.004 | [3] -0.018 | [4] 0.088 | [5] -0.004 | [6] -0.001 | [7] 0.068 | [8] -0.038 | [9] 0.013 | [10] 0.052 | [11] -0.039 | [12] 0.012 | [13] -0.009 | [14] -0.04 | [15] -0.013 | [16] 0.076 | [17] -0.076 | [18] -0.004 | [19] -0.091 | [20] -0.032

RBM42 (UniProt Q9BTD8)
Sequence of UniProt Q9BTD8 (Q9BTD8 whole entry, looked up): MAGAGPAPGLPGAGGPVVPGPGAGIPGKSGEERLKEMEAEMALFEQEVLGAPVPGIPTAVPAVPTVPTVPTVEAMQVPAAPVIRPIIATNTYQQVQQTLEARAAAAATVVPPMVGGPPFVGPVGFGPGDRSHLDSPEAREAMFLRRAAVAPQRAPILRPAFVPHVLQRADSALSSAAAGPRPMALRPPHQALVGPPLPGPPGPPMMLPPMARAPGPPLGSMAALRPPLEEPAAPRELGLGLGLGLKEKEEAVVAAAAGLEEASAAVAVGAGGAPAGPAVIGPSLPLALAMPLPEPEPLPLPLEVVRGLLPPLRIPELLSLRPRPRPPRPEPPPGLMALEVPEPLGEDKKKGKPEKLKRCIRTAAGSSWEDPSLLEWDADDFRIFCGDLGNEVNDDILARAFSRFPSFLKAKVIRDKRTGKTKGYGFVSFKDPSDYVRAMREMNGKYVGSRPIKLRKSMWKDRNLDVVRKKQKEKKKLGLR
inactive: [1] 0.071 | [2] 0.02 | [3] -0.011 | [4] -0.007 | [5] 0.081 | [6] 0.025 | [7] 0.04 | [8] -0.028 | [9] -0.005 | [10] 0.069 | [11] -0.029 | [12] 0.027 | [13] -0.037 | [14] 0.076 | [15] -0.014 | [16] -0.006 | [17] 0.004 | [18] -0.002 | [19] 0.039 | [20] -0.009

RAD51C (UniProt O43502)
Sequence of UniProt O43502 (O43502 whole entry, looked up): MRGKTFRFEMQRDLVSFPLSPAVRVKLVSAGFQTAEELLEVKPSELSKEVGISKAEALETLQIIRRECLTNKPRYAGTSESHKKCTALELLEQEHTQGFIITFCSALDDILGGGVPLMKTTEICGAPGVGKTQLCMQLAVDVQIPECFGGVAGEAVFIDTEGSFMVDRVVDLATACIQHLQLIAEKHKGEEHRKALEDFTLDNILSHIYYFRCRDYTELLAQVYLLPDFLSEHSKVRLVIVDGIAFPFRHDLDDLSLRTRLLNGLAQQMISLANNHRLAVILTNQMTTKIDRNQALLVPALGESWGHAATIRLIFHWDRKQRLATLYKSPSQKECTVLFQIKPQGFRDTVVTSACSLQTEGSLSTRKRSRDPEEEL
inactive: [1] -0.015 | [2] 0.055 | [3] 0.044 | [4] 0.009 | [5] 0.067 | [6] -0.015 | [7] -0.039 | [8] 0 | [9] -0.037 | [10] -0.051 | [11] -0.067 | [12] -0.01 | [13] -0.011 | [14] -0.017 | [15] 0.046 | [16] -0.038 | [17] -0.027 | [18] 0.027 | [19] 0.01 | [20] 0.027

RAB1B (UniProt Q9H0U4)
Sequence of UniProt Q9H0U4 (Q9H0U4 whole entry, looked up): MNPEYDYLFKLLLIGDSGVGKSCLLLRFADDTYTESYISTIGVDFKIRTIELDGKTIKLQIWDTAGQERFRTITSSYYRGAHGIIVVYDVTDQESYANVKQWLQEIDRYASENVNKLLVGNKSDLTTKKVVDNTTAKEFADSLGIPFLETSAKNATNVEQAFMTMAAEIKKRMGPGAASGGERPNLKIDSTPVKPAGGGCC
inactive: [1] -0.011 | [2] -0.01 | [3] -0.014 | [4] -0.012 | [5] -0.006 | [6] 0.02 | [7] -0.014 | [8] -0.036 | [9] -0.011 | [10] -0.006 | [11] -0.003 | [12] 0.012 | [13] 0.073 | [14] 0.019 | [15] 0.006 | [16] -0.016 | [18] 0.171 | [19] 0.021 | [20] 0.017
active: [17] -0.444

RPAP1 (UniProt Q9BWH6)
Sequence of UniProt Q9BWH6 (Q9BWH6 whole entry, looked up): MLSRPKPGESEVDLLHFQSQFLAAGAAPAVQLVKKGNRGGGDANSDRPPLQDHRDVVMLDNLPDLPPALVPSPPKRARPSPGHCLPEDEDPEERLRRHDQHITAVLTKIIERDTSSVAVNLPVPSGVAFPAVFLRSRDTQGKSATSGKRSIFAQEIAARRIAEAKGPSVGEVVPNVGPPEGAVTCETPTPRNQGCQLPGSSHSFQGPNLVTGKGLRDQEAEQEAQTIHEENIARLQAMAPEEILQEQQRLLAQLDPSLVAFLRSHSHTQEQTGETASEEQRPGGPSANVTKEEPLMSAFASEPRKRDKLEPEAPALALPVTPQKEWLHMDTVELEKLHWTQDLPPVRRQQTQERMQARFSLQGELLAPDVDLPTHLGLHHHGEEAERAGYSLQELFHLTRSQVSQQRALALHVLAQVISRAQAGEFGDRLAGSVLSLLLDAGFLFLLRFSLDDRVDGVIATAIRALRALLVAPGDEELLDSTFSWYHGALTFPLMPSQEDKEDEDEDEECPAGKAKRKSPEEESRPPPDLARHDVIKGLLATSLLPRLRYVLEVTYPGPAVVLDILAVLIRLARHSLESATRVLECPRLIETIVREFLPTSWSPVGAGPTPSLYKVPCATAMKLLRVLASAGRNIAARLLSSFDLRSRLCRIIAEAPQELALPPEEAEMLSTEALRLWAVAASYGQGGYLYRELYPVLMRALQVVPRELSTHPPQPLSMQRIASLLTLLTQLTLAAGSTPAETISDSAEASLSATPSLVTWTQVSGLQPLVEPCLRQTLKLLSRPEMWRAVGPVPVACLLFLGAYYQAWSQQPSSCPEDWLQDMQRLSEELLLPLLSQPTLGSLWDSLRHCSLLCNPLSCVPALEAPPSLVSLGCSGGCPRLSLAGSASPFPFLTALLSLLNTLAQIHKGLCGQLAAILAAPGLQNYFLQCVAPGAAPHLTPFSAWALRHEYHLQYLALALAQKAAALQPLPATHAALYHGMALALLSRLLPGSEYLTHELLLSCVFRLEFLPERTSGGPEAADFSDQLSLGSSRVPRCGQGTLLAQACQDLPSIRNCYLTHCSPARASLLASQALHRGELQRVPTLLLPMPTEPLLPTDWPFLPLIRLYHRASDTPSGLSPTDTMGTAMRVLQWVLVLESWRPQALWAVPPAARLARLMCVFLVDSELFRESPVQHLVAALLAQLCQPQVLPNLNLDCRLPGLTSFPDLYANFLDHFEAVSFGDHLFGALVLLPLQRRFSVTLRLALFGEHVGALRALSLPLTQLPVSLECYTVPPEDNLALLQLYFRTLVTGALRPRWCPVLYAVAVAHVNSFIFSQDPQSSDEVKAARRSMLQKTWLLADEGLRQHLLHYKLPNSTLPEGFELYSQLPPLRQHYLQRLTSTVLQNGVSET
inactive: [1] -0.016 | [2] 0.049 | [3] 0.02 | [4] -0.015 | [5] -0.037 | [6] 0.011 | [7] -0.002 | [8] -0.013 | [9] 0.007 | [10] -0.033 | [11] -0.008 | [12] -0.012 | [13] 0.012 | [14] -0.028 | [15] -0.053 | [16] 0 | [17] -0.031 | [18] 0.008 | [19] 0.02 | [20] 0.01

RPL27 (UniProt P61353)
active: [17] 0.572
inactive: [1] 0.037 | [2] -0.014 | [3] -0.025 | [4] -0.018 | [5] -0.01 | [6] -0.067 | [7] -0.051 | [8] 0 | [9] -0.01 | [10] 0.014 | [11] -0.022 | [12] -0.002 | [13] 0.011 | [14] -0.001 | [15] -0.008 | [16] -0.001 | [18] -0.079 | [19] 0.019 | [20] -0.015

SEC61G (UniProt P60059)
Sequence of UniProt P60059 (P60059 whole entry, looked up): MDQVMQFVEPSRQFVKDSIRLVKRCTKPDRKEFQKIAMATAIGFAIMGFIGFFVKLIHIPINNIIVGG
inactive: [1] 0.037 | [2] 0 | [3] -0.019 | [4] -0.229 | [5] -0.052 | [6] -0.081 | [7] -0.053 | [8] 0.071 | [9] 0.004 | [10] 0.052 | [11] 0.015 | [12] -0.079 | [13] 0.175 | [14] 0.159 | [15] 0.033 | [16] -0.067 | [17] -0.118 | [18] 0.405 | [19] -0.276 | [20] -0.184

RPLP0P6 (UniProt Q8NHW5)
inactive: [1] 0.064 | [2] -0.005 | [3] -0.01 | [4] -0.02 | [5] -0.009 | [6] -0.052 | [7] -0.028 | [8] 0.015 | [9] 0.01 | [10] -0.017 | [11] -0.002 | [12] 0.012 | [13] -0.121 | [14] 0.009 | [15] -0.009 | [16] -0.02 | [17] -0.011 | [18] 0.017 | [19] -0.011 | [20] -0.02

SERINC3 (UniProt Q13530)
Sequence of UniProt Q13530 (Q13530 whole entry, looked up): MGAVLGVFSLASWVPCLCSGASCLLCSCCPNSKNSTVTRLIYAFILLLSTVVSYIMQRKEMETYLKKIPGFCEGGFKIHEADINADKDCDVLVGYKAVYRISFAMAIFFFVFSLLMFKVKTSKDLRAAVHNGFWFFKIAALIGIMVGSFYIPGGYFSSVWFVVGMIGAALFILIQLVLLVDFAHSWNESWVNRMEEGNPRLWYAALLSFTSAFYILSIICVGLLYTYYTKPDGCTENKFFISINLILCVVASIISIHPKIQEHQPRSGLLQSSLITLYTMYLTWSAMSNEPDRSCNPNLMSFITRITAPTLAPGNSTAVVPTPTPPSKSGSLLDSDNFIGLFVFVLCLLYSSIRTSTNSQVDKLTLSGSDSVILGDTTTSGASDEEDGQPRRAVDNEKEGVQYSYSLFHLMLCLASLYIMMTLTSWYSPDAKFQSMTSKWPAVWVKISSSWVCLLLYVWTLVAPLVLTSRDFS
inactive: [1] 0.06 | [2] -0.082 | [3] 0.01 | [4] -0.003 | [5] -0.016 | [6] -0.012 | [7] -0.055 | [8] 0.049 | [9] -0.042 | [10] -0.011 | [11] 0.05 | [12] 0.074 | [13] -0.02 | [14] 0.039 | [15] 0.066 | [16] -0.05 | [18] 0.224 | [19] 0.052 | [20] 0.081
active: [17] -0.443

RIOK3 (UniProt O14730)
Sequence of UniProt O14730 (O14730 whole entry, looked up): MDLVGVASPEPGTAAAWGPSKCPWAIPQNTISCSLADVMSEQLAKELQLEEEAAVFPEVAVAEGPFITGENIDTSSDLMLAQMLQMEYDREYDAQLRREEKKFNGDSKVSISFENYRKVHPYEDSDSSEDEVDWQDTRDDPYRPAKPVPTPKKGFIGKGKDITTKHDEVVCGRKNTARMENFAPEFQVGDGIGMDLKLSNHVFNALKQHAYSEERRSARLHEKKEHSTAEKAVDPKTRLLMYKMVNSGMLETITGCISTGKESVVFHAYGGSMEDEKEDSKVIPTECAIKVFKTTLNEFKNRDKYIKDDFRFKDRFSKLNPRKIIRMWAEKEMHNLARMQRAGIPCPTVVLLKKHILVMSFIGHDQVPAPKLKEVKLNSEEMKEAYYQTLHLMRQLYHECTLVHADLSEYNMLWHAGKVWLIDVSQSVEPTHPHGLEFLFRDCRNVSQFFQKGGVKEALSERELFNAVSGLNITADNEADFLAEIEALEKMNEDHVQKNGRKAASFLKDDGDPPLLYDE
inactive: [1] -0.021 | [2] -0.013 | [3] 0.055 | [4] 0 | [5] 0.054 | [6] -0.011 | [7] -0.023 | [8] 0.001 | [9] 0.011 | [10] -0.093 | [11] 0.021 | [12] -0.004 | [13] 0.004 | [14] -0.098 | [15] -0.041 | [16] -0.032 | [17] -0.052 | [18] -0.024 | [19] -0.03 | [20] 0.013

RABL3 (UniProt Q5HYI8)
Sequence of UniProt Q5HYI8 (Q5HYI8 whole entry, looked up): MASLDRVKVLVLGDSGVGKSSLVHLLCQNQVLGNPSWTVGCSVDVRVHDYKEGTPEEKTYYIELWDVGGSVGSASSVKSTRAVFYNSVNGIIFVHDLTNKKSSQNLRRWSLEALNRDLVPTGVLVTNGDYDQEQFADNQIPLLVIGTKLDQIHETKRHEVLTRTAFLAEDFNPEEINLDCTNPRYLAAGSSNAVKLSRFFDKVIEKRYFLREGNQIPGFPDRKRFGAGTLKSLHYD
inactive: [1] 0.017 | [2] 0.014 | [3] 0.153 | [4] -0.05 | [5] -0.047 | [6] 0.021 | [7] -0.043 | [8] 0.003 | [9] -0.141 | [10] 0.014 | [11] 0.043 | [12] 0.024 | [13] 0.033 | [14] -0.072 | [15] -0.045 | [16] 0.632 | [17] -0.045 | [18] -0.032 | [19] 0.018 | [20] 0.069

RPS4X (UniProt P62701)
active: [17] 0.242
inactive: [1] 0 | [2] -0.003 | [3] 0.009 | [4] -0.021 | [5] 0.022 | [6] -0.026 | [7] -0.116 | [8] -0.008 | [9] -0.001 | [10] 0.034 | [11] 0.001 | [12] -0.014 | [13] -0.033 | [14] 0.001 | [15] -0.007 | [16] -0.025 | [18] -0.059 | [19] -0.016 | [20] -0.009
